tested on: VDR:RXRa (NR concentration 270 nM, RXRa partner concentration 90 nM); experiment: PBM binding z-score (relative to random genomic background probes); higher = stronger binding; sequences stand for … in GC…GCGATTGACAGCGTAGAATGAAGG
Procedure: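 Protein-binding microarray (Agilent 4x180K custom design, double-stranded 60-nt probes: 5' GC cap, 34-nt variable region, 24-nt constant primer region; full probe sequence given). Purified or IVT nuclear receptor:RXRα heterodimers (3:1 NR:RXRα, mostly 270:90 nM) or homodimers were incubated for 1 h in PBS with 2% milk and no ligand, then detected with Alexa488 antibodies. Fluorescence from o1-orientation probes (~5 replicates averaged) was converted to z-scores against 500 random hg19 background probes. Variable regions are seed direct-repeat (DR0–DR5) sites, all their single-nucleotide variants and half-site ablations.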

Sequence | PBM binding z-score
ACTAGCCGGCCAAGTTTGGGTCACTCAAACAAAG | 0.6
CCTGCTAGGTCAATGGTCAGGTAAAGCAGCTCGC | 0.722
CCTACTGGGCCACAAAAGGTCATTGATTCAGTGA | 3.98
ATCTCTAGGTAACAAGTTCAGTCAAAGAGAGGAC | 1.74
ATCGAAAGGTCGACGGTGAGTATACCCACCCGAA | 2.62
GCAACGAGGGCATTCGAGTTGATAGCATGGCGAT | 3.57
TAGCCTAGGTCATTCAGGGGCCAGTGTAGAAAGC | 3.33
GGAACGAGGGCAAACTTGATAGCATCTGTCGACG | 1.42
AGAATGCGGTTATACGTAGATCAGGGAAGAAAGT | -0.334
TCTTGTAGATCAAGCAGTTTAAGAAAGCCTGAGT | 0.549
CCTAGAAGGCCAATCTGGGTCACTCAAGGCTTGA | 1.39
AGCCAAAGTTCATCTAGGTAACGTAAGATATGCT | 4.48
CGTCCAAGGTCAATGCTAGGTCAGTGGAAGCATT | 4.77
CTCGAACGGTCGTGCTCAGGTGAGTATACCAAAC | -0.344
CGTCCAAGGTCAAGGCTAGGTCAGTGAAAGCATT | 5.06
GGAACGAGGGCATTCGAATTGATAGCATGGCGAT | 1.13
ACTATTAGTTGACTTAGAGCAACCGATACGACGC | -0.14
CAAACTAGGTCACAGAGCTCAAAGTCCGTGCGTA | 3.09
CTACCAAGGTGAACAAGGTCGTTGACTACTATTC | 6.23
CCTTACGGATCACTCCAGGTTATAGCATCGGAGT | 0.59

Sequence | PBM binding z-score
CAAACTAGGTCACGAAAGGTCAGAGTCGAATGAC | 6.2
CCGAGTAGGTAATGGGGCATTCAGGCAACGGTGA | -0.509
ATCTCTAGGGAAAGTTCAGTGAAAGATCGATAGA | 1.12
ACAGACAGGTGATGAAGGTAACCCAGGCTATCAT | -0.00497
ACTCGGACGACAAAGGTCAGAGCTACGCCAGTGA | 2.76
CCTAGTTGGTCAAGGTCAGACACGCTATAGGTAC | 2.83
TCTAGTTGGTCAAATGTCACACACTCGAAATGCG | 1.44
TCGCCTAGGTCAGATCGGGCCAGTATACGCTATA | 0.717
ACTACAGGGTCACTAGGCCAGAGTAGGTACGAAT | 3.76
AGAATGAGGTTCTACGTAGATCAGGGAAGAAAGT | -0.436
ATCGAAAGGTTGAGGTGAGTATAGAGAAAGGGAA | 0.543
AATACAGGGACACTAGGCCAGAGTAGGTACGAAT | -0.219
TCTTGGAGATCAATAGAGGTTAAGAAAGTGCGCT | 2.08
ATATGTAGGTGAGCTGGGGTCATTCAGACTAGGC | 5.66
GCTTGTAGATCAAGCTTAAGAAAGACTAAGCTAA | -0.459
CCTTACGCGTCACGAGGTTATAGCACGACGAGCG | 0.899
TCAGACAGGTGAAGGTAAGTCAGGTACGCAGTCG | 0.301
TCTCGGAGGACACAAAAGGTCAGAGCTCGACATC | 3.17
CCTCGGAGGACAACAGGACGTCAGAGCTGCCAGA | -0.499
TCATATAGGTAAACAGGCGAAAGTCCGTAAGTTA | 1.13

From the supplement of paper PMC6555819
